# Data: PubChem BioAssay (NCATS)
# Values joined by “and” are separate entries in the source; they are usually repeats but may differ in a detail not shown here. Identical values can stand only once. Inconclusive results are not listed. Where a call stands in place of a potency, no number is given. Active and inactive are the calls of the source. Calls follow the shape of the dose curve; as a rule, active = well fitted curve in the direction sought with a large enough effect; inconclusive = small, poorly fitted or top-dose-only effect, or another doubt; inactive = no such curve, though single readings can be large; an effect the other way counts as inactive or inconclusive.
# Key:
# [1] = qHTS of pediatric cancer cell lines to identify multiple opportunities for drug repurposing: Primary screen for DAOY cells (AID 1347090); also: nearly all actives have a fitted effect of over 55% in size; also: potency is read from the fitted curve at half-maximal effect
# How it was run: (§1)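 Eight- or eleven-point concentration series, 48 h treatment at 37 degrees C in growth media; readout CellTiter-Glo luminescence. Potency and efficacy were taken from the concentration-response curves.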
# [2] = qHTS of pediatric cancer cell lines to identify multiple opportunities for drug repurposing: Primary screen for SJ-GBM2 cells (AID 1347091); also: potency is read from the fitted curve at half-maximal effect
# How it was run: as §1
# [3] = qHTS of pediatric cancer cell lines to identify multiple opportunities for drug repurposing: Primary screen for A673 cells (AID 1347092); also: nearly all actives have a fitted effect of over 45% in size; also: potency is read from the fitted curve at half-maximal effect
# How it was run: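 Titration-based qHTS on A673 cells: MIPE compounds spanned 11 points (0.78 nM to 46 µM final), NPC compounds 8 points (0.59 nM to 46 µM final). Viability after 48 h was measured by ATP luminescence.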
# [4] = qHTS of pediatric cancer cell lines to identify multiple opportunities for drug repurposing: Primary screen for SK-N-MC cells (AID 1347093); also: potency is read from the fitted curve at half-maximal effect
# How it was run: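 Metabolically active cells were quantified by ATP-dependent luminescence (CellTiter-Glo, 15 min at room temperature) following 48 h treatment. Cells had been plated at 500-1,000 per well and settled for 5 h beforehand.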
# [5] = qHTS of pediatric cancer cell lines to identify multiple opportunities for drug repurposing: Primary screen for BT-37 cells (AID 1347094); also: potency is read from the fitted curve at half-maximal effect
# How it was run: (§2)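 Plated cells (500-1,000 per well, growth media) were allowed to settle for 5 hours, treated with compound dilutions for 48 hours, then lysed with CellTiter-Glo for 15 min at room temperature before luminescence reading.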
# [6] = qHTS of pediatric cancer cell lines to identify multiple opportunities for drug repurposing: Primary screen for NB-EBc1 cells (AID 1347095); also: potency is read from the fitted curve at half-maximal effect
# How it was run: as §2
# [7] = qHTS of pediatric cancer cell lines to identify multiple opportunities for drug repurposing: Primary screen for U-2 OS cells (AID 1347096); also: nearly all actives have a fitted effect of over 50% in size; also: potency is read from the fitted curve at half-maximal effect
# How it was run: (§3)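 Cells (500-1,000/well) in growth media were settled 5 h at 37 degrees C, then given compounds for 48 h. Viability was read as CellTiter-Glo luminescence. Primary runs used MIPE at 11 points (0.78 nM-46 µM) and NPC at 8 points (0.59 nM-46 µM); follow-ups used 11 points.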
# [8] = qHTS of pediatric cancer cell lines to identify multiple opportunities for drug repurposing: Primary screen for Saos-2 cells (AID 1347097); also: nearly all actives have a fitted effect of over 40% in size; also: potency is read from the fitted curve at half-maximal effect
# How it was run: as §2
# [9] = qHTS of pediatric cancer cell lines to identify multiple opportunities for drug repurposing: Primary screen for SK-N-SH cells (AID 1347098); also: nearly all actives have a fitted effect of over 65% in size; also: potency is read from the fitted curve at half-maximal effect
# How it was run: (§4)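 Cells (500-1,000/well) rested 5 h, then received compounds for 48 h; metabolically active cells were measured by CellTiter-Glo luminescence. Final concentrations spanned up to 46 µM (MIPE, 11-point) or 0.59 nM-46 µM (NPC, 8-point) in primary screens, 11-point in follow-ups.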
# [10] = qHTS of pediatric cancer cell lines to identify multiple opportunities for drug repurposing: Primary screen for NB1643 cells (AID 1347099); also: nearly all actives have a fitted effect of over 50% in size; also: potency is read from the fitted curve at half-maximal effect
# How it was run: as §2
# [11] = qHTS of pediatric cancer cell lines to identify multiple opportunities for drug repurposing: Primary screen for LAN-5 cells (AID 1347100); also: potency is read from the fitted curve at half-maximal effect
# How it was run: as §3
# [12] = qHTS of pediatric cancer cell lines to identify multiple opportunities for drug repurposing: Primary screen for BT-12 cells (AID 1347101); also: nearly all actives have a fitted effect of over 25% in size; also: potency is read from the fitted curve at half-maximal effect
# How it was run: as §4
# [13] = qHTS of pediatric cancer cell lines to identify multiple opportunities for drug repurposing: Primary screen for OHS-50 cells (AID 1347103); also: nearly all actives have a fitted effect of over 40% in size; also: potency is read from the fitted curve at half-maximal effect
# How it was run: as §4
# [14] = qHTS of pediatric cancer cell lines to identify multiple opportunities for drug repurposing: Primary screen for control Hh wild type fibroblast cells (AID 1347106);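 also: series mostly up to about 46 µM; a drop in luminescence marks cytotoxicity and a rise apparent proliferation; nearly all actives have a fitted effect of over 55% in size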
# How it was run: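 Viability after 48 h compound treatment at 37C, 500-1,000 cells/well, read as ATP luminescence with CellTiter-Glo. Primary screens used 11-point (MIPE, 0.78 nM-46 µM) or 8-point (NPC, 0.59 nM-46 µM) final concentrations; follow-up screens used 11-point dilutions.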
# [15] = qHTS of pediatric cancer cell lines to identify multiple opportunities for drug repurposing: Primary screen for Rh30 cells (AID 1347107); also: series mostly up to about 46 µM; nearly all actives have a fitted effect of over 75% in size
# How it was run: as §3
# [16] = qHTS of pediatric cancer cell lines to identify multiple opportunities for drug repurposing: Primary screen for Rh41 cells (AID 1347108); also: nearly all actives have a fitted effect of over 70% in size; also: potency is read from the fitted curve at half-maximal effect
# How it was run: as §2
# [17] = qHTS of pediatric cancer cell lines to identify multiple opportunities for drug repurposing: Primary screen for TC32 cells (AID 1347089); also: nearly all actives have a fitted effect of over 60% in size
# How it was run: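 A viability screen of TC32 cells was run over 48 h, with primary MIPE doses spanning 0.78 nM–46 µM and NPC doses 0.59 nM–46 µM. ATP luminescence (CellTiter-Glo) served as the read-out.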
# [18] = qHTS of pediatric cancer cell lines to identify multiple opportunities for drug repurposing: Primary screen for Rh18 cells (AID 1347102); also: nearly all actives have a fitted effect of over 65% in size; also: potency is read from the fitted curve at half-maximal effect
# How it was run: as §3
# [19] = qHTS of pediatric cancer cell lines to identify multiple opportunities for drug repurposing: Primary screen for RD cells (AID 1347104); also: nearly all actives have a fitted effect of over 55% in size
# How it was run: as §2
# [20] = qHTS of pediatric cancer cell lines to identify multiple opportunities for drug repurposing: Primary screen for MG 63 (6-TG R) cells (AID 1347105); also: nearly all actives have a fitted effect of over 50% in size; also: potency is read from the fitted curve at half-maximal effect
# How it was run: as §2
Structure (SMILES),Potency [1],Potency [2],Potency [3],Potency [4],Potency [5],Potency [6],Potency [7],Potency [8],Potency [9],Potency [10],Potency [11],Potency [12],Potency [13],Potency [14],outcome [15],Potency [16],Potency [17],Potency [18],Potency [19],Potency [20]
CC#C[C@]1(O)CC[C@H]2[C@@H]3CCC4=CC(=O)CCC4=C3[C@@H](c3ccc(N(C)C)cc3)C[C@@]21C,0.469 µM (active),1.05 µM (active),26.6 µM (active) and 118 nM (active),0.118 µM (active),0.243 µM (active),0.526 µM (active),0.935 µM (active),2.64 µM (active),0.242 µM (active),inactive,16.8 µM (active) and 209 nM (active),0.685 µM (active),7.69 µM (active),inactive,inactive,0.743 µM (active),–,–,–,–
C[C@](N)(Cc1ccc(O)c(O)c1)C(=O)O,–,inactive,–,inactive,inactive,inactive,inactive,inactive,–,inactive,inactive,inactive,inactive,inactive,inactive,inactive,inactive,inactive,inactive,inactive
CC(C)NCC(O)c1ccc(O)c(O)c1 (centres undefined),–,–,1.18 µM (active),0.935 µM (active),–,–,inactive,–,inactive,–,–,inactive,inactive,inactive,inactive,–,inactive,–,–,–
COc1cc2nc(N3CCN(C(=O)c4ccco4)CC3)nc(N)c2cc1OC,–,inactive,14.8 µM (active),11.8 µM (active),24.3 µM (active),inactive,–,–,27.1 µM (active),26.4 µM (active),14.8 µM (active),9.53 µM (active),–,inactive,inactive,inactive,inactive,–,–,inactive
CC12CC3CC(C)(C1)CC(N)(C3)C2,–,inactive,–,–,inactive,inactive,inactive,inactive,27.1 µM (active),–,inactive,inactive,–,inactive,inactive,–,inactive,inactive,–,inactive
COc1ccc2c(c1)c(CC(=O)O)c(C)n2C(=O)c1ccc(Cl)cc1,–,–,–,29.6 µM (active),inactive,inactive,inactive,–,–,–,inactive,inactive,inactive,inactive,inactive,inactive,inactive,inactive,inactive,inactive
CN(C)c1nc(N(C)C)nc(N(C)C)n1,–,inactive,inactive,–,inactive,inactive,inactive,inactive,inactive,inactive,inactive,inactive,inactive,inactive,inactive,inactive,inactive,inactive,–,inactive
Cc1cc(C(C)(C)C)c(O)c(C)c1CC1=NCCN1,–,inactive,inactive,–,inactive,inactive,inactive,inactive,inactive,inactive,inactive,inactive,inactive,inactive,inactive,inactive,inactive,inactive,–,inactive
Cn1c(=O)c2[nH]cnc2n(C)c1=O,–,inactive,inactive,–,inactive,inactive,inactive,inactive,inactive,inactive,inactive,inactive,inactive,inactive,inactive,inactive,inactive,inactive,–,inactive
CN1CCC(=C2c3ccccc3CC(=O)c3sccc32)CC1,–,inactive,–,6.62 µM (active),inactive,inactive,inactive,inactive,24.1 µM (active),inactive,inactive,inactive,–,inactive,inactive,inactive,inactive,inactive,–,23.5 µM (active)
COc1ccccc1N1CCN(CC(O)COc2cccc3ccccc23)CC1 (centres undefined),inactive,inactive,inactive,inactive,inactive,inactive,inactive,–,–,inactive,inactive,inactive,15.5 µM (active),inactive,inactive,–,–,inactive,–,inactive
CNCCCC12CCC(c3ccccc31)c1ccccc12,–,–,21.1 µM (active) and 23.5 µM (active),23.5 µM (active),–,inactive,–,26.4 µM (active),13.7 µM (active),–,inactive,–,27.6 µM (active) and 24.3 µM (active),inactive,inactive,–,inactive,18.8 µM (active) and 18.7 µM (active),–,16.8 µM (active)
O=C1Cc2cc(CCN3CCN(c4nsc5ccccc45)CC3)c(Cl)cc2N1,–,inactive,–,inactive,–,inactive,inactive,–,inactive,inactive,inactive,inactive,–,inactive,inactive,inactive,inactive,inactive,–,inactive
OCCN(CCO)c1nc(N2CCCCC2)c2nc(N(CCO)CCO)nc(N3CCCCC3)c2n1,–,inactive,–,23.5 µM (active),inactive,inactive,inactive,–,–,inactive,inactive,–,21.7 µM (active),inactive,inactive,inactive,inactive,inactive,–,–
